# From PubChem BioAssay (NCATS)
# Results filed as inconclusive are left out. The source made the active and inactive calls. Calls come from the whole dose curve; as a rule, active = well fitted activation curve with a large enough effect; inconclusive = small, poorly fitted or top-dose-only effect; inactive = flat fitted curve, though single readings scatter.
# Assay: Validation screen for small molecules that induce DNA re-replication in SW480 colon adenocarcinoma cells (AID 504364)
# Details: DNA re-replication phenotype (high-content imaging); series mostly up to 46.1 µM
# In short: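 Image-based qHTS: compounds were incubated with SW480 cells for 48 hr, nuclei stained with Hoechst, and per-nucleus fluorescence intensity scanned to flag cells with excess DNA content.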
row,SMILES,outcome
1,CC(=O)[C@H]1CC[C@H]2[C@@H]3CCC4=CC(=O)CC[C@]4(C)[C@H]3CC[C@]12C,inactive
2,Cc1ccc(S(=O)(=O)N[C@@H](Cc2ccccc2)C(=O)CCl)cc1,inactive
3,CC(C)(C)NC(=O)[C@H]1CC[C@H]2[C@@H]3CC[C@H]4NC(=O)C=C[C@]4(C)[C@H]3CC[C@]12C,inactive
4,CCN1CCCC1CNC(=O)c1cc(S(N)(=O)=O)ccc1OC (centres undefined),inactive
